TDP1 cell CPT – qHTS for Inhibitors of human tyrosyl-DNA phosphodiesterase 1 (TDP1): qHTS in cells in presence of CPT; chicken DT40 Tdp1-/-;hTDP1 cells + 20 nM CPT, ATP luminescence, 48 h; Potency, µM (titrated, usually from 46.2 µM), for the others: at the highest dose activity change, negative = growth inhibition, actives largely listed as inhibitors; 12% of 420,000 active; also: % is scaled to controls: 0 for no effect and ±100 for the full control effect; nearly all actives have a fitted effect of over 55% in size
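Cell growth measured by CellTiter-Glo luminescence after a minimum 48 h, 37 C compound exposure with 20 nM CPT in Tdp1-knockout DT40 cells stably expressing hTDP1, seeded 400/well; qHTS titration format.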
S2 tox – Viability Counterscreen for Primary qHTS for Inhibitors of ATXN expression; S2 cells (HEK-293 line with an ATXN2-luciferase reporter) viability, CellTiter-Fluor protease fluorescence, 24 h; Potency, µM (top dose mostly 56.7 µM), most hits filed as cytotoxic; 0.49% of 400,000 active; AID 651635, 2014; also: nearly all actives have a fitted effect of over 40% in size
TGFb inhibitor – qHTS for Inhibitors of TGF-b; HepG2 CAGA-GFP TGF-b/SMAD3 reporter, GFP fluorescence, 18 h; TGF-beta stimulated, 500 pg/mL final; Potency, µM (series often up to 46.1 µM), for the others: top-dose activity, negative = inhibition, hits mostly inhibitors; 1.2% of 410,000 active; also: % is scaled to controls: 0 for no effect and ±100 for the full control effect; nearly all actives have a fitted effect of over 65% in size
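Inhibition was scored as loss of TGF-beta-induced (500 pg/mL final, 18 hours, 37 degrees C) GFP in HEPG2 cells carrying a CAGA-GFP reporter, in DMEM with 1% FBS. Well GFP was summed per cell; Activity was normalised to unstimulated and stimulated DMSO wells, then concentration-response fitting.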
HepG2 viability – qHTS for Inhibitors of TGF-b: Cytotox Counterscreen. Potency, µM (titrated, usually from 46.1 µM), for the others: at the highest dose activity change, negative = cytotoxicity, usual class: cytotoxic. HepG2 CAGA-GFP viability, ATP luminescence, 18 h. 0.76% of 410,000 active
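CellTiter-Glo luminescence gave cytotoxicity after 18 hours at 37 degrees C. The cells were HepG2 CAGA-GFP in 1% FBS DMEM, stimulated with 500 pg/mL TGF-beta after compound addition. %Activity was normalised to no-cell wells (complete cell-killing) and DMSO (no toxicity), and curves were fitted and classified.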
ATXN2 expr inh – Primary qHTS for Inhibitors of ATXN expression; Potency, µM (top dose mostly 57 µM), without a hit: at the top dose activity change, negative = inhibition, most hits filed as inhibitors; HEK-293 ATXN2-luciferase reporter, luminescence, 24 h; 0.72% of 360,000 active; also: % is scaled to controls: 0 for no effect and ±100 for the full control effect; nearly all actives have a fitted effect of over 55% in size
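ATXN2-luciferase reporter cells (luciferase flanked by upstream and downstream ATXN2 gene portions) were treated 24 h at 37 °C with compounds at up to 57 uM. SteadyGlo luminescence gave expression; GF-AFC fluorescence gave viability.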
DT40 TDP1 no CPT – qHTS for Inhibitors of human tyrosyl-DNA phosphodiesterase 1 (TDP1): qHTS in cells in absence of CPT. DT40 Tdp1-/- hTDP1 cells, no CPT, ATP luminescence, 48 h. Potency, µM (highest dose often 46.2 µM), without a hit: at the top dose activity change, negative = growth inhibition, hits mostly inhibitors. 15% of 420,000 active; also: % is scaled to controls: 0 for no effect and ±100 for the full control effect; nearly all actives have a fitted effect of over 55% in size
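Cells were dispensed at 400 per well, compounds added by pin tool, plates incubated ≥48 hr at 37 °C, then CellTiter-Glo added for 30 min at room temperature before luminescence reading. Line: DT40 Tdp1-/- complemented with hTDP1; camptothecin omitted.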
Starred values were filed as active, the others as inactive; i = inactive; ? = inconclusive; · = not tested or not shown. Rows were chosen to be rich in hits. Some 17% of all compounds tested hit in one or more screens of this group. Calls follow the shape of the dose curve; as a rule, active = well fitted curve in the direction sought with a large enough effect; inconclusive = small, poorly fitted or top-dose-only effect, or another doubt; inactive = no such curve, though single readings can be large; an effect the other way counts as inactive or inconclusive. Potency is read from the fitted curve at half-maximal effect.

SMILES	TDP1 cell CPT	S2 tox	TGFb inhibitor	HepG2 viability	ATXN2 expr inh	DT40 TDP1 no CPT
O=C1NC(Cc2ccccc2)c2nc3cc(F)c(F)cc3c(=O)n2-c2ncccc21 (stereo unspecified)	-29%	?	-10%	-29%	?	?
CO[C@H]1[C@H](NC(=O)c2cccc(F)c2)c2ccccc2C12CCN(Cc1ccco1)CC2	-3%	i	·	·	·	-16%
CCOC(=O)CSC1=C(C#N)C(c2ccc(C)cc2)C(C(=O)OC)C(=O)N1 (stereo unspecified)	-18%	i	-2%	-2%	4%	-7%
O=C(Nc1ccc(Br)cc1)c1ccc(F)c(S(=O)(=O)N2CCc3ccccc32)c1	23µM*	·	11µM*	-34%	·	21µM*
O=CNc1cc(-c2ccsc2)cn2c(-c3ccccc3)cnc12	16µM*	i	?	-6%	-30%	21µM*
CCN(C(=O)c1ccc(Cl)c([N+](=O)[O-])c1)c1ccccc1	?	i	-18%	3%	?	15µM*
N#Cc1c(NC(=S)NC(=O)c2ccccc2)sc2c1CCCC2	?	i	-6%	4%	41%	?
CC(C)Cn1c(N)c(C(=O)COC(=O)COc2cccc(C(F)(F)F)c2)c(=O)n(C)c1=O	-19%	i	-3%	-6%	-9%	-8%
COc1ccccc1-c1ccc(SCC(=O)NCCc2ccccc2)nn1	?	?	1%	-6%	-9%	23µM*
COc1cccc(-c2cnc3c(NC(C)=O)cc(-c4ccc(S(C)(=O)=O)cc4)cn23)c1	?	?	-5%	5%	?	23µM*
COc1ccc(C2C(C#N)=C(C)NC3=C2C(=O)CC(C)(C)C3)cc1 (stereo unspecified)	-29%	i	3%	8%	-6%	-14%
COc1ccc(CNC(=O)c2oc3c(c2C)-c2nn(Cc4ccc(Cl)cc4)cc2CC3)cc1	?	·	-11%	-15%	·	23µM*
O=C(Nc1nc2cc3c(cc2s1)OCO3)C1=COCCO1	8.2µM*	i	-3%	8.9µM*	?	13µM*
COC(=O)c1ccccc1NC(=O)c1ccc(CN2CC(=O)N3CCCCC3C2=O)cc1 (stereo unspecified)	?	·	-4%	-7%	·	?
Cc1ccc(C)n1-c1ccc(N(C)C)cc1	?	i	0%	-4%	-4%	29µM*
O=C(NCC(c1ccc(F)cc1)N1CCOCC1)c1ccc([N+](=O)[O-])o1 (stereo unspecified)	21µM*	i	?	-109%	-13%	26µM*
CC(=O)Nc1ccccc1Nc1cc(C#N)c(C#N)cc1[N+](=O)[O-]	?	i	?	-42%	-8%	?
CCOC(=O)c1cc2c(=O)n3ccccc3nc2n(Cc2ccco2)c1=NC(=O)c1cccnc1	?	·	-4%	7%	9%	?
CCOC(=O)CCC(NC(=O)c1cncc(O)c1)C(=O)OCC (stereo unspecified)	-8%	i	0%	-1%	-4%	1%
Cc1ccc(S(=O)(=O)N2[C@@H](c3cccc(Cl)c3)C(C(=O)OC(C)(C)C)=CC[C@H]2c2ccc(C(C)C)cc2)cc1	?	i	0%	4%	5%	15µM*
COc1ccc(C(=O)c2sc(Nc3ccccc3)nc2N)cc1OC	?	·	13µM*	-13%	?	?
COC(=O)c1ccccc1NC(=O)c1cc2c(s1)-c1ccccc1OC2	16µM*	i	18%	5%	8%	?
COc1ccccc1N1CCN(CC(O)c2c(C)[nH]c3ccccc23)CC1 (stereo unspecified)	?	i	-6%	1%	-19%	16µM*

Assay outcomes deposited in PubChem BioAssay by National Center for Advancing Translational Sciences (NCATS).
